# Reference: PubChem BioAssay (NCATS)
# Where “and” joins values, the source holds several entries; their conditions need not be identical. Equal values may be shown once. Values without a mark were called inactive. Results filed as inconclusive are left out. Entries that show only a call come without a potency. Calls of active or inactive are those of the source. Unless noted, calls follow the shape of the dose curve; as a rule, active = well fitted curve in the direction sought with a large enough effect; inconclusive = small, poorly fitted or top-dose-only effect, or another doubt; inactive = no such curve, though single readings can be large; an effect the other way counts as inactive or inconclusive.
# What was measured:
# [1] = target: Guanine nucleotide-binding protein G(i) subunit alpha-1 (Homo sapiens) (UniProt P63096); experiment: qHTS Assay for Inhibitors of RGS12 GoLoco Motif Activity (Green Fluorophore) (AID 879);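 also: negative values mean loss of peptide binding seen as reduced polarization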
# Chain of Guanine nucleotide-binding protein G(i) subunit alpha-1 (Homo sapiens) (P63096 whole entry, looked up): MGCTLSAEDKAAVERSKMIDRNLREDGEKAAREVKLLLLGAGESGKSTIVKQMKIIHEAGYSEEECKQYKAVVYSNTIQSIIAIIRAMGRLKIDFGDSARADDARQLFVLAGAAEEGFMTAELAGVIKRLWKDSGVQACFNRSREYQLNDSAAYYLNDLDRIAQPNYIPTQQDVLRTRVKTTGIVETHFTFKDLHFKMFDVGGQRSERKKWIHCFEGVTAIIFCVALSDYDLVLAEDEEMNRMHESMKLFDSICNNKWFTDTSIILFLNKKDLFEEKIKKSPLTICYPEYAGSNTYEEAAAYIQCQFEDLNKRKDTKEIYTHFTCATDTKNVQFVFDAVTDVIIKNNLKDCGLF
# Method in brief: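 A drop in FITC polarization marked displacement of the FITC-tagged RGS12 GoLoco peptide (10 nM) from Gαi1 (50 nM). Compounds were incubated 10 min at room temperature in Tris pH 7.5 buffer containing 150 mM NaCl, 0.1 mM GDP and 0.05% NP40; unlabeled peptide titration served as control.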
# [2] = target: Cytochrome P450 3A4 (Homo sapiens) (UniProt P08684); experiment: qHTS Assay for Inhibitors and Substrates of Cytochrome P450 3A4 (AID 884); also: nearly all actives have a fitted effect of over 50% in size; also: potency is read from the fitted curve at half-maximal effect
# Chain of Cytochrome P450 3A4 (Homo sapiens) (P08684 whole entry, looked up): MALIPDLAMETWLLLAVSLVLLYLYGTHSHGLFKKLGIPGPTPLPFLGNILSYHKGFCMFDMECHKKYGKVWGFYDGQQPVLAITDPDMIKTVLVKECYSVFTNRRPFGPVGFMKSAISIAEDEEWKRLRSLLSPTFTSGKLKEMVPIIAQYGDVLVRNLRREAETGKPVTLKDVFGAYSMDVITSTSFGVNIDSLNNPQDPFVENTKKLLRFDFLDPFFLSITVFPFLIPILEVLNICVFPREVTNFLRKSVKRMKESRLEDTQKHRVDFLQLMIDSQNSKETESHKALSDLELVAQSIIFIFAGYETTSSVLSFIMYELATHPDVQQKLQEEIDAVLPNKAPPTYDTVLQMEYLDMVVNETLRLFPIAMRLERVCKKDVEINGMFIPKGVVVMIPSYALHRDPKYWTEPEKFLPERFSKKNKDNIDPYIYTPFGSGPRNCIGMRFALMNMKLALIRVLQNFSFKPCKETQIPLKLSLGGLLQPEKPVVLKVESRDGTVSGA
# Method in brief: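 Luminescent readout of luciferin produced by CYP3A4 (20 nM) dealkylation of Luciferin-PPXE, 25 uM (its KM). NADPH-driven reaction ran 60 min at RT after 10 min compound preincubation; data scaled to 57 uM ketoconazole as 100% inhibition.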
# [3] = qHTS Assay for Identification of Small Molecule Agonists for Thrombopoietin (TPO) Signaling Pathway (AID 917)
# Method in brief: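 First, Ba/F3 cells with human TPO receptor were held overnight without IL-3. Next, compounds and TPO (26 pM final) were added. After 24 hrs at 37 C, luciferase detection reagent was added and luminescence measured following 10 min at room temperature.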
# [4] = target: Muscarinic acetylcholine receptor M1 (Rattus norvegicus) (UniProt P08482); experiment: qHTS Assay for Antagonists of Acetylcholine Muscarinic M1 Receptor: Measurement of IP-One Response (AID 944); also: nearly all actives have a fitted effect of over 75% in size; also: potency is read from the fitted curve at half-maximal effect
# Chain of Muscarinic acetylcholine receptor M1 (Rattus norvegicus) (P08482 whole entry, looked up): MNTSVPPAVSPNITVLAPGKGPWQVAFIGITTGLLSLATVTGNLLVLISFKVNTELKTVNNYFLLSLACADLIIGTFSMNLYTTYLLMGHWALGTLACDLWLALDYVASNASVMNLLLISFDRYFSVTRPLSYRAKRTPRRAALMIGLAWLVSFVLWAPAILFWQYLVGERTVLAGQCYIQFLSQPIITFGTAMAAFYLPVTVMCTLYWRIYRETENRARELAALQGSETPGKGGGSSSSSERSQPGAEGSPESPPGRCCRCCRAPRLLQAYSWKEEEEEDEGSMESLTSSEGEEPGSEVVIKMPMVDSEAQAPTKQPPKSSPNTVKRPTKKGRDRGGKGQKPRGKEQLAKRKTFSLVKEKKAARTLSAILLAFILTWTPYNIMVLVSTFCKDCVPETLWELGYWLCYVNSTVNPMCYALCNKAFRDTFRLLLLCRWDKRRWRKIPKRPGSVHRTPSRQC
# Method in brief: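 IP1 accumulation measured via TR-FRET between d2-IP1 and Eu-cryptate anti-IP1 antibody after carbachol (200 nM, EC80) stimulation for 30 min; rat M1-transfected CHO cells received compound 10 min before agonist.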
# [5] = Confirmation and Secondary Assay for Modulators of Hemoglobin Beta Chain Splicing at IVS2 654 locus (AID 910);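 also: HeLa cells stably carrying EGFP split by mutant beta-globin IVS2-654 intron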
# Method in brief: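 HeLa cells stably expressing EGFP interrupted by β-globin IVS2-654 intron, seeded overnight in Opti-MEM/2% FCS, then treated 2 days at 37 °C. Restored splicing read as total peak GFP intensity per well by laser scanning cytometry (488 nm excitation, 500–520 nm emission); 500 nM antisense PNA as control.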
# [6] = target: Cytochrome P450 3A4 (Homo sapiens) (UniProt P08684); experiment: qHTS Assay for Activators of Cytochrome P450 3A4 (AID 885); also: nearly all actives have a fitted effect of over 65% in size
# Method in brief: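 Using 20nM recombinant human CYP3A4 in potassium phosphate (200mM), substrate Luciferin-PPXE at 25uM, luminescent luciferin detection followed a 60-min RT NADPH reaction; data scaled to 57 uM ketoconazole.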
# [7] = qHTS Assay for Identification of Small Molecule Agonists for Hypoxia Response Element Signaling Pathway (AID 914; active = well fitted activation curve with a large enough effect in the signal ratio, with a control signal flat, not every such curve was filed as active; the % refers to the signal ratio); details: ME-180 (cervical carcinoma) HRE-bla reporter, beta-lactamase ratio, CoCl2, 17 h; hits give high values
# Method in brief: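 Compounds in a titration series were added to ME-180 reporter cells alongside an EC50 level of CoCl2. After 17 hours, beta-lactamase activity was read as the 460nm/530nm emission ratio of CCF4, giving AC50 values.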
# [8] = target: Cytochrome P450 2C19 (Homo sapiens) (UniProt P33261); experiment: qHTS Assay for Inhibitors and Substrates of Cytochrome P450 2C19 (AID 899); also: nearly all actives have a fitted effect of over 60% in size; also: potency is read from the fitted curve at half-maximal effect
# Chain of Cytochrome P450 2C19 (Homo sapiens) (P33261 whole entry, looked up): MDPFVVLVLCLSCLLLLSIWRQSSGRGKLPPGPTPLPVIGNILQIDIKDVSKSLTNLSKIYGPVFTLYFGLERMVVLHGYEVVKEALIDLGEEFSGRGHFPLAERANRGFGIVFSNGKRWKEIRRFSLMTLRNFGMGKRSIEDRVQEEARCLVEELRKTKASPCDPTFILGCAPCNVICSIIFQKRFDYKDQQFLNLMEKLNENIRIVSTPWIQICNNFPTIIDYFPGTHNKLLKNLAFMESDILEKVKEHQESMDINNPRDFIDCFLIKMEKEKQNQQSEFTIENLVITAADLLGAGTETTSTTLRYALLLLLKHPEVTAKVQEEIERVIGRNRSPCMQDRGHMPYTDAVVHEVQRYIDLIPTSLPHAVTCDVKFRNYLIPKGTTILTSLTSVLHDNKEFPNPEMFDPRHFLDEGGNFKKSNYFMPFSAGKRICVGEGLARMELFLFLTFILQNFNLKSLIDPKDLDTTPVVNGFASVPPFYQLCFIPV
# Method in brief: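 5 nM human CYP2C19 with 10uM Luciferin-H EGE (at KM) in 50mM KPO4, compound preincubated 10 min at 37C, then NADPH regeneration for 60 min at 37C. Luciferin read by luminescence after detection reagent; normalized to 57uM ketoconazole as full inhibition.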
# [9] = target: Cytochrome P450 2D6 (Homo sapiens) (UniProt P10635); experiment: qHTS Assay for Inhibitors and Substrates of Cytochrome P450 2D6 (AID 891); also: nearly all actives have a fitted effect of over 60% in size; also: potency is read from the fitted curve at half-maximal effect
# Chain of Cytochrome P450 2D6 (Homo sapiens) (P10635 whole entry, looked up): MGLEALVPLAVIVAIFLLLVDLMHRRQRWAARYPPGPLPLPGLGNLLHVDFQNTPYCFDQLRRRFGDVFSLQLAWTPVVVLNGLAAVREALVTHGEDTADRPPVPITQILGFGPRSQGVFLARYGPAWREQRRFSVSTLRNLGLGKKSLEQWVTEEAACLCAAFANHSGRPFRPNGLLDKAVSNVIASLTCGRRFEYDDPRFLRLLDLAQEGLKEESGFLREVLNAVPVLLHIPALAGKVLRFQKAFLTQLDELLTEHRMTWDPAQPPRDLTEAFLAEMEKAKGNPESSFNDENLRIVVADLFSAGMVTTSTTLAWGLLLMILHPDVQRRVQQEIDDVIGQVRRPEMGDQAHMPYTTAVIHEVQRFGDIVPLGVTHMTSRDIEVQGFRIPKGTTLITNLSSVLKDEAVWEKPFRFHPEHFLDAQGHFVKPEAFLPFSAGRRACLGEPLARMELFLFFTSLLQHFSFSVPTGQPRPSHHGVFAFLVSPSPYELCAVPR
# Method in brief: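 Luminescent read-out of luciferin formed by 5 nM human CYP2D6 demethylating 30 uM Luciferin-ME EGE (Km level) over 60 min at room temperature after NADPH regeneration addition. Data normalized to full inhibition by 1.43 uM quinidine.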
# [10] = target: Muscarinic acetylcholine receptor M1 (Rattus norvegicus) (UniProt P08482); experiment: qHTS Assay for Antagonists of Acetylcholine Muscarinic M1 Receptor: Kinetic Measurement of Intracellular Calcium Response (AID 943); also: nearly all actives have a fitted effect of over 75% in size; also: potency is read from the fitted curve at half-maximal effect
# Method in brief: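 Antagonism measured as reduction of carbachol-evoked (EC80, 100 nM final) calcium flux in rat M1-CHO cells after 10 min compound exposure. Fluo-4 signal read kinetically; ratio of maximal to basal fluorescence.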
# [11] = qHTS Assay for Identification of Small Molecule Antagonists for Thrombopoietin (TPO) Signaling Pathway (AID 918); details: TPO-dependent cell signaling reporter, antagonist mode; also: potency is read from the fitted curve at half-maximal effect; nearly all actives have a fitted effect of over 60% in size
# Method in brief: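 Inhibition read as reduced luciferase luminescence after 24 h at 37 C in IL-3-deprived Ba/F3 cells carrying human TPO receptor and GPIIb-promoter reporter, stimulated with 26 pM TPO (final, its EC50) alongside compound.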
# [12] = target: Cytochrome P450 2C9 (Homo sapiens) (UniProt P11712); experiment: qHTS Assay for Inhibitors and Substrates of Cytochrome P450 2C9 (AID 883); also: nearly all actives have a fitted effect of over 60% in size; also: potency is read from the fitted curve at half-maximal effect
# Chain of Cytochrome P450 2C9 (Homo sapiens) (P11712 whole entry, looked up): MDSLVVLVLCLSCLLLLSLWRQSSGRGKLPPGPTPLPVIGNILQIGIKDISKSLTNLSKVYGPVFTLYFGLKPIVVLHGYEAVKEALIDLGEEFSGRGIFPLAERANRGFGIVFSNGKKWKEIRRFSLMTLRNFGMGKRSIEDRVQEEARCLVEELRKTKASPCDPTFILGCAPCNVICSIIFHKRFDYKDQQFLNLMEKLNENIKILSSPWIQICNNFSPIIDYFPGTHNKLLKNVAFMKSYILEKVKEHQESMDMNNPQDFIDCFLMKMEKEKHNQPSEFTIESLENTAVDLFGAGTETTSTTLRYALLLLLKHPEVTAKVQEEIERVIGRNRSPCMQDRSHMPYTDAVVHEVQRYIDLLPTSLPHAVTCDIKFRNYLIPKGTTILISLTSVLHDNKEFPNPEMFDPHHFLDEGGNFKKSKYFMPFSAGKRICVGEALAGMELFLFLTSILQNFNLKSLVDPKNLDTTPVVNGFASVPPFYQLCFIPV
# Method in brief: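 Human CYP2C9 (10nM) with Luciferin-H at 100uM (its KM) in 25mM KPO4; compound preincubated 10 min at 37C, then NADPH regeneration for 60 min at 37C. Luciferin read by luminescence after detection reagent; normalized to 57uM sulphaphenazole as full inhibition.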
smiles,measurement,setting,value
O=C(O)CC[N+](=O)[O-],outcome,[1],inactive
same,Potency,[2],inactive
same,outcome,[3],inactive
same,Potency,[4],inactive
CC(Cc1ccc(O)cc1)NCC(O)c1cc(O)cc(O)c1 (centres undefined),Potency,[5],inactive
C#CC1(O)CCC2C3CCC4=CC(=O)CCC4(C)C3CCC21C (centres undefined),Potency,[2],inactive
same,Potency,[5],inactive
NCCc1c[nH]c2ccc(O)cc12,outcome,[1],inactive
same,outcome,[6],inactive
same,activation,[7],17.2% and 2.69%
same,outcome,[3],inactive
CCCN1CCO[C@@H]2c3cc(O)ccc3OC[C@H]21,outcome,[1],inactive
same,outcome,[6],inactive
same,Potency,[8],inactive
same,outcome,[3],inactive
same,Potency,[4],inactive
COc1cc2c(cc1OC)[C@@H]1C(=O)c3ccc4c(c3O[C@@H]1CO2)C=CC(C)(C)O4,outcome,[6],inactive
same,Potency,[9],0.0631 µM (active)
same,Potency,[8],5.01 µM (active)
CNCCc1c[nH]c2ccc(O)cc12,outcome,[1],inactive
same,Potency,[2],inactive
same,outcome,[3],inactive
same,Potency,[10],inactive
same,Potency,[4],inactive
COc1ccc2c(c[n+](C)c3c4cc5c(cc4ccc23)OCO5)c1OC,outcome,[1],inactive
same,outcome,[6],inactive
same,Potency,[11],2 µM (active)
same,Potency,[10],inactive
same,Potency,[4],35.5 µM (active)
CC(C)Oc1cccnc1N(C)C1CCN(Cc2ccccc2)CC1,outcome,[1],inactive
same,outcome,[6],inactive
same,Potency,[9],7.94 µM (active)
same,activation,[7],-11.6%
same,outcome,[3],inactive
CC[C@@H]1C(=O)OC[C@@H]1Cc1cncn1C,Potency,[2],12.6 µM (active)
same,outcome,[6],inactive
NC(=O)c1ccc(-c2nc(-c3ccc4c(c3)OCO4)c(-c3ccccn3)[nH]2)cc1,Potency,[8],2.51 µM (active)
c1ccc2sc(C3(N4CCCCC4)CCCCC3)cc2c1,outcome,[1],inactive
same,outcome,[6],inactive
same,Potency,[9],3.16 µM (active)
same,Potency,[4],inactive
C[C@]12N[C@H](Cc3ccccc31)c1ccccc12,outcome,[1],inactive
same,outcome,[6],inactive
same,outcome,[3],inactive
O=c1cccc2n1CC1CNC[C@H]2C1,Potency,[12],inactive
same,outcome,[6],inactive
same,Potency,[9],inactive
same,Potency,[8],inactive
CCCN1CCO[C@@H]2c3cc(O)ccc3OC[C@@H]21,outcome,[6],inactive
CCC(=O)OC1CCC2C3CCC4=CC(=O)CC[C@@]4(C)C3CC[C@]12C (some centres undefined),Potency,[5],inactive
c1ccc(CCCN2CCN(CCOC(c3ccccc3)c3ccccc3)CC2)cc1,outcome,[1],inactive
same,Potency,[10],0.891 µM (active)
same,Potency,[4],8.91 µM (active)
CNCCc1ccc(O)c(O)c1,outcome,[1],inactive
same,Potency,[10],inactive
same,Potency,[4],inactive
COc1ccc(C(=O)c2c(C)n(CCN3CCOCC3)c3cc(I)ccc23)cc1,Potency,[2],5.01 µM (active)
same,outcome,[6],inactive
CCCCCCCCCCCCCCCC[N+](C)(C)C,Potency,[2],inactive
same,Potency,[5],inactive
CN[C@@H]1C[C@@H](c2ccc(Cl)c(Cl)c2)c2ccccc21,outcome,[1],inactive
same,Potency,[11],12.6 µM (active)
same,Potency,[10],2.24 µM (active)
same,Potency,[4],inactive
O=C(O)CCCOc1ccc(Cl)cc1Cl,Potency,[2],inactive
same,Potency,[5],inactive
C[C@@H]1O[C@H](C[N+](C)(C)C)C[C@H]1O,outcome,[1],inactive
same,outcome,[3],inactive
same,Potency,[10],inactive
same,Potency,[4],inactive
NC(N)=NOCCC(N)C(=O)O (centres undefined),outcome,[1],inactive
same,Potency,[5],inactive
same,outcome,[3],inactive
same,Potency,[10],inactive
NCCc1c[nH]c2ccccc12,outcome,[1],inactive
same,Potency,[2],inactive
same,Potency,[5],inactive
same,activation,[7],-27.7%
same,outcome,[3],inactive
same,Potency,[10],inactive
same,Potency,[4],inactive
Clc1cnc(Oc2ccc(Oc3ncc(Cl)cc3Cl)cc2)c(Cl)c1,outcome,[1],inactive
same,Potency,[12],inactive
same,outcome,[3],inactive
same,Potency,[4],inactive
CCn1cc(C(=O)O)c(=O)c2cc3c(cc21)OCO3,Potency,[9],inactive
NCc1cc(=O)[nH]o1,outcome,[1],inactive
same,Potency,[8],inactive
same,outcome,[3],inactive
same,Potency,[10],inactive
same,Potency,[4],inactive
O=C(N[C@H]1CN2CCC1CC2)c1ccc(Cl)cc1,Potency,[2],inactive
Cc1c(C(=O)c2cccc3ccccc23)c2cccc3c2n1[C@H](CN1CCOCC1)CO3,outcome,[1],inactive
same,Potency,[11],12.6 µM (active)
C#CCOC(=O)C1=CCCN(C)C1,outcome,[1],inactive
same,Potency,[10],inactive
same,Potency,[4],inactive
CCCN1CCC[C@H](c2cccc(O)c2)C1,outcome,[1],inactive
same,outcome,[3],inactive
same,Potency,[4],inactive
Nc1ccccc1N,outcome,[6],inactive
CCCCCC[C@H]1C(=O)O[C@H](C)[C@H](NC(=O)c2cccc(NC=O)c2O)C(=O)O[C@@H](C)[C@@H]1OC(=O)CC(C)C,outcome,[6],inactive
CC(C)c1ccc2c(c1)c(SC(C)(C)C)c(CC(C)(C)C(=O)O)n2Cc1ccc(Cl)cc1,Potency,[12],6.31 µM (active)
same,outcome,[6],inactive
